Results on 26 compounds are retold here after PubChem BioAssay (NCI).

Compounds without any hit were thinned out: in the full panel of roughly 83,000, 20% have a hit.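 Percent growth is the endpoint: 0 to 100 indicates growth inhibition (40 means 60% inhibition), 0 means no net growth, and negative values indicate cell death.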 Unmarked numbers belong to inactive results. Active and inactive are the calls of the source. Rule for the calls: active = growth percent below 10; inactive = the rest.

Test systems include T-47D breast; MDA-MB-435 melanoma; SW-620 colon; MCF7 breast; HCT-116 colon; HCC-2998 colon; KM12 colon.
Common to all, as to experiment: NCI-60 one-dose screen, 48 h (100 = growth as untreated, 0 = no growth, -100 = all killed)
Common to all, as to settings: 10 µM unless noted

Consider `O=S(=O)(NCCCNc1nccc(-n2ccc3cccnc32)n1)c1ccc(Br)cc1`, for which the growth was 95.6% in the test with T-47D breast; 107% with MDA-MB-435 melanoma; 110% in the test with SW-620 colon; 110% in the test on MCF7 breast; 105% in the test on HCT-116 colon; 121% with HCC-2998 colon. For the same compound, the growth in the test with KM12 colon was 98.3%.
With `C1=Cc2ccccc2N(c2nnc(-c3ccccc3)o2)c2ccccc21`, the growth in the test on T-47D breast was 100%; in the test on MDA-MB-435 melanoma, 87.9%; in the test with SW-620 colon, 99.9%; in the test on MCF7 breast it was 87.6%; in the test with HCT-116 colon, 66.6%; with HCC-2998 colon it was 121%. Further, the growth with KM12 colon is 92.3%.
As to `C=C1CCC2C(C)(CO)C(O)CCC2(C)C1C/C=C1/C(=O)OCC1O/C=C/c1ccccc1` (stereo not given), the growth in the test with T-47D breast is 33.4%; in the test with MDA-MB-435 melanoma, 75.8%; in the test with SW-620 colon, 5.82% (active); in the test with MCF7 breast, 32.6%; in the test on HCT-116 colon, 58.5%; with HCC-2998 colon it was 101%. The growth in the test with KM12 colon was 74.8%.
As to `CC(C)(C)n1cc(-c2ccnc(NCCCNS(=O)(=O)c3ccc(F)cc3)c2)c(-c2cccc(O)c2)n1`, the growth in the test with T-47D breast is 31.2%; with MDA-MB-435 melanoma, 58.6%; in the test with SW-620 colon it was 8.4% (active); with MCF7 breast it was 16.7%; with HCT-116 colon, 32%; in the test on HCC-2998 colon it was 9.22% (active). For the same compound, in the test with KM12 colon, the growth is 28.2%.
Consider `C=C1CCC2C3(C)COC(C)(C)OC3CCC2(C)C1C/C=C1/C(=O)OCC1Oc1ccccc1OC` (stereo not given), for which the growth in the test on T-47D breast was 54.3%; with MDA-MB-435 melanoma, 68.6%; with SW-620 colon, 21.4%; in the test with MCF7 breast it was 30.2%; with HCT-116 colon it was 73.3%; in the test on HCC-2998 colon, 122%. For the same compound, the growth with KM12 colon was 97.9%.
With `COc1ccc(C(=O)n2nc(/C=C/c3ccc(O)c(OC)c3)cc2/C=C/c2ccc(O)c(OC)c2)cc1`, the growth with T-47D breast is -4.93% (active); with MDA-MB-435 melanoma, -22.5% (active); in the test with SW-620 colon, 4.16% (active); in the test with MCF7 breast, -3.07% (active); with HCT-116 colon it was -0.661% (active); in the test with HCC-2998 colon it was 16.4%. The growth in the test with KM12 colon was 6.33% (active).
Consider `O=C(NCCNc1nccc(-n2ccc3cccnc32)n1)c1ccc(C(F)(F)F)cc1`, for which the growth in the test with T-47D breast was 102%; with MDA-MB-435 melanoma it was 99.9%; with SW-620 colon, 103%; with MCF7 breast it was 95.6%; in the test with HCT-116 colon, 100%; in the test on HCC-2998 colon it was 120%. Also, the growth with KM12 colon is 100%.
As to `Cc1cc(C2(c3cc(C)c(O)cc3C)OS(=O)(=O)c3ccccc32)c(C)cc1O`, the growth with T-47D breast is 102%; in the test on MDA-MB-435 melanoma, 116%; with SW-620 colon it was 106%; in the test on MCF7 breast, 78.5%; in the test on HCT-116 colon, 103%; in the test on HCC-2998 colon, 101%. For the same compound, the growth with KM12 colon was 106%.
On to `C=C1CCC2C(C)(CO)C(O)CCC2(C)C1CC(NCc1ccccc1)C1=CCOC1=O` (stereo not given), for which the growth in the test on T-47D breast is 97.7%; in the test with MDA-MB-435 melanoma, 106%; with SW-620 colon, 97.3%; with MCF7 breast, 89.8%; in the test with HCT-116 colon, 99.8%; with HCC-2998 colon, 108%. The growth in the test with KM12 colon is 104%.
In the case of `Cc1ccc(S(=O)(=O)NCCCNc2cc(-c3cn(C(C)(C)C)nc3-c3cccc(O)c3)ccn2)cc1`, the growth with T-47D breast is 44.2%; in the test with MDA-MB-435 melanoma, 63.1%; in the test with SW-620 colon, 19.1%; with MCF7 breast, 45.7%; in the test on HCT-116 colon it was 52.5%; with HCC-2998 colon, 50.3%. The growth with KM12 colon is 39.8%.
For the compound `C/C(=C\c1ccc(OCC(=O)O)c(Cl)c1Cl)[N+](=O)[O-]`, the growth in the test with T-47D breast is 100%; in the test on MDA-MB-435 melanoma it was 106%; with SW-620 colon, 114%; in the test with HCT-116 colon it was 109%; in the test with HCC-2998 colon it was 97.1%; in the test on KM12 colon it was 104%.
On to `Cc1ccc(S(=O)(=O)NCCNc2cc(-c3cn(C(C)(C)C)nc3-c3cccc(O)c3)ccn2)cc1`, for which the growth was 45.1% in the test with T-47D breast; 78.1% with MDA-MB-435 melanoma; 39.7% in the test with SW-620 colon; 41.6% in the test on MCF7 breast; 62.1% in the test with HCT-116 colon; 43% in the test on HCC-2998 colon. Further, in the test with KM12 colon, the growth is 65.1%.
With `CC(C)(C)n1cc(-c2ccnc(NCCNS(=O)(=O)c3ccc(C(F)(F)F)cc3)c2)c(-c2cccc(O)c2)n1`, the growth in the test on T-47D breast was 32.1%; in the test with MDA-MB-435 melanoma, 63.3%; in the test on SW-620 colon, 25.9%; in the test on MCF7 breast, 17.3%; with HCT-116 colon, 29.5%; with HCC-2998 colon, -0.263% (active). Further, the growth in the test on KM12 colon was 41.8%.
With `Cc1ccc(Nc2nnc(-c3ccc(Cl)cc3)o2)c(C)c1`, the growth in the test on T-47D breast was 75.6%; in the test on MDA-MB-435 melanoma it was 6.82% (active); with SW-620 colon, 56.5%; in the test with MCF7 breast, 56.9%; in the test with HCT-116 colon, 83.9%; in the test on HCC-2998 colon it was 84.8%. In the test on KM12 colon, the growth was 65.7%.
As to `O=S(=O)(NCCCNc1nccc(-n2ccc3cccnc32)n1)c1cccc(C(F)(F)F)c1`, the growth is 99.6% in the test with T-47D breast; 108% in the test with MDA-MB-435 melanoma; 108% with SW-620 colon; 103% with MCF7 breast; 105% in the test with HCT-116 colon; 119% in the test with HCC-2998 colon. Besides, the growth with KM12 colon is 98%.
Take `c1ccc(-c2nnc(-c3ccccn3)s2)nc1`: the growth was 33.9% with T-47D breast; 105% with MDA-MB-435 melanoma; 99.8% in the test on SW-620 colon; 28.6% in the test with MCF7 breast; 86.8% in the test with HCT-116 colon; 46.2% in the test with HCC-2998 colon. Further, in the test with KM12 colon, the growth is 97.3%.
Turning to `O=C(NNC(=O)N1c2ccccc2C=Cc2ccccc21)c1ccccc1`, the growth is 102% in the test with T-47D breast; 103% in the test with MDA-MB-435 melanoma; 107% in the test on SW-620 colon; 103% in the test with HCT-116 colon; 114% in the test on HCC-2998 colon; 105% in the test on KM12 colon.
For the compound `COc1ccc(S(=O)(=O)NCCCNc2nccc(-n3ccc4cccnc43)n2)cc1`, the growth was 78.2% with T-47D breast; 98.4% in the test on MDA-MB-435 melanoma; 113% in the test on SW-620 colon; 98.7% in the test on MCF7 breast; 105% with HCT-116 colon; 111% with HCC-2998 colon. In addition, in the test on KM12 colon, the growth was 94.6%.
Regarding `OCc1ncc(-c2ccccc2)s1`, the growth with T-47D breast is 89.8%; in the test with MDA-MB-435 melanoma, 108%; with SW-620 colon, 106%; in the test with MCF7 breast, 102%; with HCT-116 colon, 89.5%; in the test on HCC-2998 colon, 79.6%. The growth with KM12 colon is 103%.
Consider `CC(=O)Nc1ccc(S(=O)(=O)n2ccc(-c3ccc4c(c3)CCC(C)(C)O4)n2)cc1`, for which the growth with T-47D breast is 31.1%; with MDA-MB-435 melanoma, 67.3%; in the test on SW-620 colon, 82.5%; in the test on MCF7 breast, 66.2%; in the test on HCT-116 colon, 29.9%; with HCC-2998 colon, 83.3%. The growth in the test with KM12 colon was 67.4%.
As to `N=c1ccc2nc3ccc(N)cc3sc-2c1`, the growth was 5.98% (active) in the test with T-47D breast; -56.6% (active) in the test with MDA-MB-435 melanoma; 31.7% in the test with SW-620 colon; 14.6% in the test with MCF7 breast; 1.01% (active) in the test on HCT-116 colon; 53.2% in the test on HCC-2998 colon. The growth in the test with KM12 colon is 18.1%.
With `CC(C)(C)n1cc(-c2ccnc(NCCCNS(=O)(=O)c3ccc(C(F)(F)F)cc3)c2)c(-c2cccc(O)c2)n1`, the growth with T-47D breast was 31.3%; with MDA-MB-435 melanoma it was 32.2%; in the test with SW-620 colon it was 0.471% (active); with MCF7 breast it was 1.14% (active); in the test with HCT-116 colon, 16.1%; with HCC-2998 colon, -63% (active). Also, the growth in the test on KM12 colon was -14.2% (active).
On to `Clc1ccccc1-c1nc2ccccc2[nH]1`, for which the growth with T-47D breast was 89.3%; in the test on MDA-MB-435 melanoma it was 103%; with SW-620 colon it was 94.6%; in the test with MCF7 breast, 82.8%; in the test on HCT-116 colon, 78.6%; in the test with HCC-2998 colon, 70.9%. For the same compound, in the test on KM12 colon, the growth was 97.5%.
Consider `COc1cc(/C=C/c2cc(/C=C/c3ccc(O)c(OC)c3)n(C(N)=O)n2)ccc1O`, for which the growth with T-47D breast was -7.56% (active); with MDA-MB-435 melanoma it was -46% (active); with SW-620 colon, 0.998% (active); in the test with MCF7 breast, -16.4% (active); in the test with HCT-116 colon, -39.2% (active); in the test with HCC-2998 colon, 7.85% (active). Further, the growth in the test with KM12 colon was 3.47% (active).
Take `O=C(NCCCNc1nccc(-n2ccc3cccnc32)n1)c1c(F)cccc1F`: the growth with T-47D breast was 97.1%; in the test with MDA-MB-435 melanoma, 105%; with SW-620 colon it was 107%; with MCF7 breast, 88.4%; in the test on HCT-116 colon, 101%; in the test with HCC-2998 colon it was 104%. Also, in the test with KM12 colon, the growth is 106%.
In the case of `CC(C)(C)n1cc(-c2ccnc(NCCNS(=O)(=O)c3ccc(Cl)cc3)c2)c(-c2cccc(O)c2)n1`, the growth with T-47D breast is 38%; with MDA-MB-435 melanoma, 71.2%; in the test with SW-620 colon, 28%; in the test on MCF7 breast, 28.2%; in the test on HCT-116 colon it was 45.4%; with HCC-2998 colon, 36.7%. Besides, in the test on KM12 colon, the growth was 42.5%.
